PubChem BioAssay (NCATS)
Inconclusive results are not listed. Where a call stands in place of a potency, no number is given. Active and inactive are the calls of the source. Calls come from the whole dose curve; as a rule, active = well fitted cell-killing curve with a large enough effect; inconclusive = small, poorly fitted or top-dose-only effect; inactive = no such curve, though single readings can be large or run the other way.
Potency is the fitted concentration of half-maximal effect.

Experiment: qHTS of pediatric cancer cell lines to identify multiple opportunities for drug repurposing: Primary screen for SK-N-SH cells (AID 1347098); note: nearly all actives have a fitted effect of over 65% in size
Conditions: SK-N-SH viability, CellTiter-Glo luminescence, 48 h; series mostly up to 57 µM
Source text: Drug repurposing or repositioning has been offered as a strategy for drug development in oncology programs. This approach has special potential for childhood cancers and other rare or orphan diseases, where the expected return on new drug development has been a disincentive to pharmaceuticals.
In this project we exploit the poly-pharmacology of drugs to discover new indications via phenotypic screening of a panel of 19 well-characterized cell lines derived from solid tumors seen in children and adolescents. The goal is to identify approved drugs with previously unrecognized anticancer properties that has the potential to reveal new mechanisms and biological processes involved in carcinogenesis or drug resistance. We employed a titration-based paradigm (quantitative high-throughput screening or qHTS), where all compounds were tested at multiple concentrations for their effect on cell viability. Concentration-response curves (CRCs) were derived directly from the primary screen, and both potency and efficacy values were used to identify compounds with robust bioactivity profiles. We screened the NIH Chemical Genomics Center (NCGC) Pharmaceutical Collection (NPC) and Mechanism Interrogation Plate (MIPE) small molecule collections of approved and investigational compounds against these cell lines; and measured metabolically active cells after 48 hours of compound treatment as a proxy for cell viability.
Assay Submitter: Nathalia J. Martinez, National Center for Advancing Translational Sciences, National Institutes of Health, Rockville, MD, USA; email: natalia.martinez@nih.gov
[1] Shen, M et al. Quantitative high-throughput phenotypic screening of pediatric cancer cell lines identifies multiple opportunities for drug repurposing. Oncotarget 2017 Dec 19;9(4):4758-4772. PMID 29435139.
The cells were obtained from University of North Carolina (UNC), Pediatric Preclinical Testing Program (PPT), and Coriell Institute (CI).
qHTS cell viability assay:
Cells were assayed in growth media at a density of 500-1,000 cells/well. Five microliters of cells were dispensed into 1,536-well, white, solid-bottom, TC-treated plates (Greiner Bio One) using a multidrop dispenser and incubated at 37 degrees C, 5% CO2, under a humidified atmosphere for 5 hours. Twenty-three nanoliters of compounds and controls (neutral control DMSO or positive control bortezomib at final concentration of 2.3 µM) were subsequently transferred by Kalypsys pintool. For primary screens, the MIPE collection was tested at 11-point dilutions (final concentrations range from 0.78 nM to 46 µM) and the NPC collection at 8-point dilutions (final concentrations range from 0.59 nM to 46 µM). Compounds tested in follow-up screens were assayed at 11-point dilutions. Cells were incubated for 48 hours, followed by addition of 3 µL of CellTiter-Glo (Promega). After a 15 min incubation at room temperature, samples were analyzed for luminescence intensity using a ViewLux High-throughput CCD imager equipped with clear filters.
For `CCNC(=O)CC1N=C(c2ccc(Cl)cc2)c2cc(OC)ccc2-n2c(C)nnc21` (stereo not given), the Potency was 15.2 µM (active). For `CCN1CCN(C(=O)Cc2ccc(Nc3ncc(F)c(Nc4ccc(C(=O)Nc5ccccc5Cl)cc4)n3)cc2)CC1`, the Potency was 21.5 µM (active). For `COC[C@H]1OC(=O)c2coc3c2[C@@]1(C)C1=C(C3=O)[C@@H]2CC[C@H](O)[C@@]2(C)C[C@@H]1OC(C)=O`, the Potency was 27.1 µM (active). With `COc1ccc2c(c[n+](C)c3c4cc5c(cc4ccc23)OCO5)c1OC` the Potency was 12.1 µM (active). With `CCOP(=O)(NC(C)C)Oc1ccc(SC)c(C)c1` (stereo not given) the Potency was “inactive”. In the case of `CC[C@@]1(O)C(=O)OCc2c1cc1n(c2=O)Cc2cc3ccccc3nc2-1`, the Potency is reported as 0.121 µM (active). With `O=C(O)c1cc(Oc2ccc(C(F)(F)F)cc2Cl)ccc1[N+](=O)[O-]` the Potency was “inactive”. With `O=C(O)CNC(=O)c1c(O)c2ccccc2n(Cc2ccccc2)c1=O` the Potency was “inactive”. With `CC(=Cc1csc(C)n1)[C@@H]1C[C@H]2O[C@]2(C)CCC[C@H](C)[C@@H](O)[C@@H](C)C(=O)C(C)(C)[C@@H](O)CC(=O)O1` the Potency was “inactive”. For `C=CC(=O)NCNC(=O)C=C`, the Potency was “inactive”. In the case of `C[C@]12CCC(=O)C(O)=C1CC[C@@H]1[C@H]3CCC(=O)[C@@]3(C)CC[C@@H]12`, the Potency is reported as “inactive”. With `C[C@]12CC[C@H]3[C@@H](CCC4=CC(=O)CC[C@@]43C)[C@H]1CC[C@H]2O` the Potency was “inactive”. For `CC1=C(C(=O)O)N2C(=O)[C@@H](N)[C@H]2SC1`, the Potency was “inactive”. With `Oc1ccc2c3c1O[C@H]1c4[nH]c5c(c4C[C@@]4(O)[C@@H](C2)N(CC2CC2)CC[C@]314)C[C@@]1(O)[C@H]2Cc3ccc(O)c4c3[C@@]1(CCN2CC1CC1)[C@H]5O4` the Potency was “inactive”. In the case of `C[C@]12Cc3cn[nH]c3C[C@@H]1CC[C@@H]1[C@H]2CC[C@@]2(C)[C@H]1CC[C@]2(C)O`, the Potency is reported as “inactive”. With `CC(=O)Nc1ccc(OC[C@](C)(O)C(=O)Nc2ccc([N+](=O)[O-])c(C(F)(F)F)c2)cc1` the Potency was “inactive”. In the case of `CC(O)CN1CCN(CC(=O)[O-])CCN(CC(=O)[O-])CCN(CC(=O)[O-])CC1.[Gd+3]` (stereo not given), the Potency is reported as “inactive”. In the case of `Nc1ccc(Sc2ccc(N)cc2)cc1`, the Potency is reported as “inactive”. With `O=S(=O)(O)C(F)(F)C(F)(F)C(F)(F)C(F)(F)C(F)(F)C(F)(F)C(F)(F)C(F)(F)F` the Potency was “inactive”. For `C[C@@H]1O[C@@H](O[C@@H]2C=C3CC[C@@H]4[C@@H](CC[C@]5(C)[C@H](c6ccc(=O)oc6)CC[C@@]45O)[C@@]3(C)CC2)[C@H](O)[C@H](O)[C@H]1O`, the Potency was 0.0961 µM (active). For `O=C1CCC[C@@H]2[C@H]3CCCN4CCC[C@@H](CN12)[C@@H]34`, the Potency was “inactive”. With `c1cc2ccc3cccc4ccc(c1)c2c34` the Potency was “inactive”. In the case of `Cc1cc(O)ccc1Cl`, the Potency is reported as “inactive”. With `Cc1c(C(=O)Nc2cccc(C(F)(F)F)c2)cc(-c2ccccc2)n1CCCN1CCOCC1` the Potency was 24.1 µM (active). For `CC1(N2CCC(n3c([C@@H]4CCCNC4)nc4ccccc43)CC2)CCCCCCC1`, the Potency was 30.4 µM (active). In the case of `COC1=CC(C)=C[C@@H](C)[C@@H](O)[C@@H](C)CC(C)=CC=C[C@H](OC)[C@H]([C@@H](C)[C@@H](O)[C@H](C)[C@@]2(O)C[C@@H](O)[C@H](C)[C@@H](C(C)C)O2)OC1=O`, the Potency is reported as 0.0136 µM (active). For `CCN(CC)C(=O)c1ccc(C2=CC3(CCNCC3)Oc3cccc(O)c32)cc1`, the Potency was “inactive”. For `CCOCCOC(C)=O`, the Potency was “inactive”. In the case of `CC=C(C)C(=O)O[C@H]1C(C)=C2[C@@H]3OC(=O)[C@@](C)(O)[C@@]3(O)[C@@H](OC(=O)CCC)C[C@](C)(OC(C)=O)[C@@H]2[C@@H]1OC(=O)CCCCCCC`, the Potency is reported as 0.136 µM (active). With `CC(C)(C)NC[C@H](O)c1ccc(O)cc1Cl` the Potency was “inactive”. With `CCCCCC[C@H]1C(=O)O[C@H](C)[C@H](NC(=O)c2cccc(NC=O)c2O)C(=O)O[C@@H](C)[C@@H]1OC(=O)CC(C)C` the Potency was “inactive”. With `CC(C)(O)C(=O)Nc1ccc([N+](=O)[O-])c(C(F)(F)F)c1` the Potency was 24.1 µM (active). For `O=[N+]([O-])c1ccc([As](=O)(O)O)cc1`, the Potency was “inactive”. In the case of `Cc1ccc(Cl)c(O)c1`, the Potency is reported as “inactive”. For `Cc1[nH]nc2ccc(-c3cncc(OC[C@@H](N)Cc4c[nH]c5ccccc45)c3)cc12`, the Potency was 0.304 µM (active). With `O=[N+]([O-])c1c(Cl)c(Cl)cc(Cl)c1Cl` the Potency was “inactive”. In the case of `COc1ccc(N(C(=O)Oc2c(C)cccc2C)c2ccnc(Nc3ccc(N4CCN(C)CC4)cc3)n2)c(OC)c1`, the Potency is reported as 0.242 µM (active). For `O=S(=O)(CC1CS1)c1ccc(Oc2ccccc2)cc1` (stereo not given), the Potency was 24.1 µM (active). In the case of `CN(C)NC(=O)CCC(=O)O`, the Potency is reported as “inactive”. With `CCOC(=O)c1cncn1[C@H](C)c1ccccc1` the Potency was “inactive”.
